Bioassay records (PubChem BioAssay)
KDM5B inh – Primary screen for KDM5B Histone Demethylases FDH-coupled qHTS; KDM5B demethylase, FDH-coupled NADH fluorescence (FDH is formaldehyde dehydrogenase); Potency, µM (doses to about 57.7 µM), hits mostly inhibitors; hit rate 2.6% among 220,000; AID 1347165, 2019; also: potency is read from the fitted curve at half-maximal effect; 0% is about no effect; nearly all actives have a fitted effect of over 70% in size
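Coupled FDH/NAD⁺ fluorescence readout. KDM5BΔAP 200 nM final; compound titration, 10 min RT preincubation; substrate mix 12.5 µM H3K4me3, 25 µM 2-OG, 50 µM Fe(II), 100 µM ascorbate, 0.25 mM NAD⁺, 0.25 U/mL FDH; ΔRFU over 30 min.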
IP6K1 inhibitor – Primary qHTS assay for small molecule inhibitors of Inositol hexaphosphate kinase 1 (IP6K1) | IP6K1 kinase, ADP-Glo luminescence, 2 h; stronger effect = lower value | AID 1645851, 2021 | activity change, % (series mostly up to about 58 µM) | hit rate 0.81% among 140,000 | Inositol hexakisphosphate kinase 1 (Homo sapiens), Q92551; in the data active = activity change below about -25%; also: % is scaled to controls: 0 for no effect and ±100 for the full control effect
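ADP-Glo luminescence measures ADP made by human IP6K1 during a 2 h RT reaction with ATP/IP6 (mix at 1.3 mM/130 uM); top library doses 57.5 and 19.1 uM final.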
IP6K1 inh cnf – Confirmatory qHTS assay for small molecule inhibitors of Inositol hexaphosphate kinase 1 (IP6K1). shares compounds with IP6K1 inhibitor. recombinant IP6K1 kinase, ADP-Glo luminescence, 2 h. Potency, µM (top dose mostly 49 µM), for inactives: top-dose activity change, negative = inhibition, most hits filed as inhibitors. hit rate 13% among 1,200. AID 1645852, 2021; also: potency is read from the fitted curve at half-maximal effect; % is scaled to controls: 0 for no effect and ±100 for the full control effect; nearly all actives have a fitted effect of over 65% in size
The depositor's hits bear a star; i = inactive; ? = inconclusive; / = no result given; [ ] = dose if it differs, or a comment. A selection: hits, their analogues and other compounds. The true share with any hit is near 2.7%. Unless noted, calls follow the shape of the dose curve; as a rule, active = well fitted inhibition curve with a large enough effect; inconclusive = small, poorly fitted or top-dose-only effect; inactive = no such curve, though single readings can be large or run the other way.

SMILES | KDM5B inh | IP6K1 inhibitor | IP6K1 inh cnf
CCOc1ccccc1C(=O)NCc1nnc2c(-c3nc(C(C)C)no3)cccn12 | ? | 5 | /
Cc1ccc(CC(=O)NCc2nc(-c3ccccc3)no2)cc1 | i | -27* | -15%
CCOc1cc(CNC(=O)c2ncoc2-c2cccc(C)c2)ccc1OC | i | / | /
CC(=O)Nc1cccc(C(C)NC(=O)Nc2cc(Cl)cc(Cl)c2)c1 (stereo unspecified) | i | / | /
O=c1cc(N2CCOCC2)oc2c(N3CCN(c4ccccn4)CC3)nccc12 | i | -21 | /
CN1C(C)(C)CCCC1(C)C | / | -35* | -2%
COc1ccc(NC(=O)c2cc(-c3ccc[nH]3)n[nH]2)cc1OC | i | -2 | /
O=C(Nc1ccc(I)cc1)c1cc(-c2ccc[nH]2)n[nH]1 | i | -10 | ?
NC1CCC(n2cc(C(=O)N3CCC(Nc4ccccn4)CC3)nn2)CC1 (stereo unspecified) | i | 0 | /
Cc1cccc(OCC2(CNC(=O)c3cc(C)on3)C[C@@H](O)[C@@H](O)C2)n1 (stereo partly specified) | ? | -3 | /
Cc1nn(-c2ccccc2)c2c1C(C)N(C1CN(C(=O)NC3CCCC3)C1)C2=O (stereo unspecified) | / | 7 | /
O=C(Nc1nnc(N2CCCCCC2)s1)Nc1cc(F)ccc1F | i | -29* | -10%
Cc1ccc(CS(=O)(=O)N[C@@H]2CN(c3ncccn3)C[C@H]2CN(C)C)cc1 | ? | 4 | /
CC(=O)Nc1ccc(C2(C(=O)N3CCN(c4ccccc4)CC3)CCCCC2)cc1 | i | 8 | /
CCCCOCCCNC(=O)c1cc(=O)c2ccccc2o1 | i | / | /
CC(C)Oc1ccc2c(NC(=O)CN3CCCC3=O)nn(Cc3ccccc3)c2c1 | i | -33* | -4%
CCC(C)(C)C(=O)NCc1cc2c(nc1OC)CN(C1CCCC1)C2=O | i | -30* | 9%
O[C@H]1[C@H](NCc2ccc(OC(F)(F)F)cc2)[C@H]2CO[C@H](O2)[C@@H]1N1CCC(Cc2ccccc2)CC1 | i | 3 | /
CCCN(CCC)CCCNC(=O)Cn1cnc2sc(C)c(S(=O)(=O)N3CCCCC3)c2c1=O | i | -27* | -6%
Cc1cnc(Nc2cccc(CN3CCOCC3)c2)nc1Nc1cccc(S(=O)(=O)NC(C)(C)C)c1 | / | -9 | 3%
COc1ccc(CCC(=O)NCc2ccc3c(c2)CCN3C(=O)c2ccc(Cl)cc2)cc1 | i | -28* | 9%
Cc1ccc(CCNC(=O)CCn2nc(-c3ccc(Cl)cc3)ccc2=O)cc1 | ? | -28* | -6%
COc1cccc(-c2ccc3c(N)c(C(=O)Nc4ccccc4C)sc3n2)c1 | ? | -26* | 2%
Cc1cc2occ(CC(=O)Nc3ccc(Cl)cc3F)c2cc1C | i | / | /
O=C(O)c1ccccc1Nc1cccc(C(F)(F)F)c1 | / | -31* | ?
SMILES | KDM5B inh | IP6K1 inhibitor | IP6K1 inh cnf
Clc1ccc(-c2cc3c(cn2)CN(Cc2ccncc2)CCN3)cc1 | 32µM* | -27* | -1%
CCCc1noc(-c2nc(-c3ccccc3F)no2)n1 | i | -4 | /
CNC(=O)c1cccc(-c2cnc3[nH]cc(CC(=O)Nc4ccccc4Cl)c3c2)c1 | i | -26* | ?
N#Cc1cccc(-c2c(C(=O)NCc3cccc(C(F)(F)F)c3)nc3sccn23)c1 | / | 9 | /
COc1cc(F)ccc1-c1ccc2c(n1)c(=O)ncn2CC1CC1 | ? | 17 | /
O=C(NC1CCCN(c2ccc3nnc(-c4ccccc4)n3n2)C1)c1ccccc1Cl (stereo unspecified) | / | 1 | /
COc1ccc(F)cc1-c1ccc(CN2CCC(N[S+](=O)([O-])c3cccc(C(F)(F)F)c3)C2)cc1 (stereo unspecified) | / | 12 | /
O=C1Nc2nc(-c3c(O)cccc3OCC3CC3)cc([C@@H]3CCCNC3)c2CO1 | / | -11 | -17%
Cc1nc(NC(=O)COc2cccc3ccccc23)sc1C | i | / | /
Oc1ccc(C2(c3ccccc3O)CCCCC2)cc1 | i | / | /
OCC1CCCN1Cc1ccccc1 (stereo unspecified) | i | / | /
COc1ccc(-c2nccc3c(=O)cc(-c4cccnc4)oc23)cc1OC | i | -16 | /
Cc1cccc(NC(=O)Nc2ccc(C)n(CC(=O)O)c2=O)c1 | 20µM* | 6 | /
Cc1cccc(Cc2c(C)nc3c(-c4ccccc4)c(C)[nH]n3c2=O)c1 | ? | -34* | ?
C=C(C)Cn1c(-n2nc(C)c(C)c2C)nc2c1c(=O)n(CCN1CCOCC1)c(=O)n2C | i | / | /
CCS(=O)(=O)Nc1cccc(C2=NN(S(=O)(=O)c3ccc(F)cc3)C(c3ccccc3)C2)c1 (stereo unspecified) | i | / | /
COC(=O)c1ccc(NC(=O)N2CCC(CCOc3ccc(F)cc3)C2)cc1 (stereo unspecified) | i | 2 | /
CCN1CC2(CCN(C(=O)c3cnc4c(O)cccn4c3=O)CC2)OC1=O | 32µM* | -27* | -6%
COc1ccc(CC(C#N)C(=O)Nc2cccc(C)c2C)cc1 (stereo unspecified) | i | / | /
COc1ccc(C(=O)NCC2(c3ccccc3)CCCC2)c(OC)c1 | i | / | /
COc1cc(OC)c(NC(=O)N(C)CCc2noc(C(=O)NCc3ccccc3)n2)cc1Cl | i | / | /
CCOc1cccc(CNC(=O)c2cc3c(N4CCCC4)nc(C)cn3n2)c1 | i | 22 | /
COc1cc(C#N)ccc1OC(C)C(=O)c1ccc2c(c1)CCC2 (stereo unspecified) | i | / | /
Oc1ccc(NCc2ccc(OCc3ccccc3Cl)cc2)cc1 | ? | -28* | ?
O=C(Nc1ncc(-c2ccccc2)c2c1OCC2)c1ccccc1 | i | -8 | /
SMILES | KDM5B inh | IP6K1 inhibitor | IP6K1 inh cnf
CCC(=O)N1CCN(c2oc(/C=C/c3ccccc3)nc2C#N)CC1 | i | / | /
O=[N+]([O-])c1ccc(N2CCN(S(=O)(=O)c3ccc4ccccc4c3)CC2)c2ncccc12 | i | / | /
O=C(NCc1cccc(C(F)(F)F)c1)c1ccc2nnc(Cc3ccco3)n2c1 | / | -30* | ?
CCCCC(=O)Nc1ccccc1C(=O)OCc1cc(=O)n2nc(C3CCCCC3)sc2n1 | ? | -28* | -15%
COCc1cc(NCCSCc2ccccc2C)ncn1 | i | -16 | /
CC(C)CN(CCNC(=O)c1cn(C)c2ccc(S(=O)(=O)N3CCCC3)cc2c1=O)CC(C)C | i[11.5 µM] | 29 | -8%
Cc1cccc2sc(N3CCN(C(=O)c4ccco4)CC3)nc12 | i | 19 | /
COc1ccc(-c2cn3c(n2)sc2cc(C(=O)NCCCN4CCCCC4)ccc23)cc1 | ? | -9 | /
CCOC(=O)C1C(=O)C=C(/C=C/c2ccccc2)CC1c1ccccc1 (stereo unspecified) | i | / | /
CN(C)c1nc2c(c(=O)[nH]1)CCN(Cc1cc(F)c(F)c(F)c1)CC2 | i | 5 | /
